The values that follow come from PubChem BioAssay (NCATS).

Assay [1] in a line: AP1 Signaling Pathway (AID 357).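 Note: ME-180 reporter cells stimulated with EGF at its EC50 level; % is set by controls: 0 for no effect and ±100 for the full control effect.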 To be noted: ME-180 AP-1-bla reporter, EGF-induced, beta-lactamase ratio, 5 h; at 17.2 µM (top of the series) unless noted. The procedure, abridged:
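A ratiometric CCF4 readout (405 nm excitation; 460 and 530 nm emission) quantified AP-1-driven beta-lactamase in ME-180 cells after 5 h with compound and EC50 EGF; AC50 values were derived for activators and inhibitors.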

Assay [2] in a line: NFAT Signaling Pathway (AID 444).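 Note: carbachol stimulus at about its EC50 of 1 µM final; % is set by controls: 0 for no effect and ±100 for the full control effect.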 To be noted: Jurkat NFAT-bla M1, carbachol, beta-lactamase ratio, 5 h; at 17.2 µM (top of the series) unless noted. The procedure, abridged:
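Jurkat cells with NFAT-driven β-lactamase reporter and co-expressed M1 receptor, stimulated with carbachol (final 1 uM, ~EC50), compound titration, 5 h at 37 °C. CCF4 loaded 1 h at RT; 460/530 nm ratio gave %activity and AC50.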

Assay [3] in a line: Stat Signaling Pathway (AID 446).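 Note: ME-180 cervical cancer cells given 40 pM IL-6 alongside compound; SIE-controlled beta-lactamase reporter measured as 460/530 nm FRET emission ratio; % is set by controls: 0 for no effect and ±100 for the full control effect.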 To be noted: ME-180 (cervical carcinoma) SIE beta-lactamase reporter, IL-6 stimulated, 5 h; at 17.2 µM (top of the series) unless noted. The essentials:
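FRET read-out (405 nm excitation, 460/530 nm emission) of a beta-lactamase reporter under a STAT-inducible element in ME-180 cervical carcinoma cells. Cells with compound receive 40 pM IL-6 for 5 h. Values are normalised to AC90 stimulation and AC90 JAK-inhibitor controls.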

Assay [4] concerns the target Glucocorticoid receptor (Homo sapiens) (UniProt P04150). Put plainly: GR-GFP Redistribution (AID 450;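 active = compounds whose dose series gives a full or clear partial fitted curve of increased nuclear translocation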; note: potency is the fitted concentration of half-maximal effect).

Values without a mark were called inactive. Results filed as inconclusive are left out. Calls of active or inactive are those of the source. Unless noted, calls come from the whole dose curve; as a rule, active = well fitted curve in either direction with a large enough effect (not every such curve was filed as active); inconclusive = small, poorly fitted or top-dose-only effect, or another doubt; inactive = flat fitted curve, though single readings scatter.

Sequence of Glucocorticoid receptor (Homo sapiens) (P04150 whole entry, looked up): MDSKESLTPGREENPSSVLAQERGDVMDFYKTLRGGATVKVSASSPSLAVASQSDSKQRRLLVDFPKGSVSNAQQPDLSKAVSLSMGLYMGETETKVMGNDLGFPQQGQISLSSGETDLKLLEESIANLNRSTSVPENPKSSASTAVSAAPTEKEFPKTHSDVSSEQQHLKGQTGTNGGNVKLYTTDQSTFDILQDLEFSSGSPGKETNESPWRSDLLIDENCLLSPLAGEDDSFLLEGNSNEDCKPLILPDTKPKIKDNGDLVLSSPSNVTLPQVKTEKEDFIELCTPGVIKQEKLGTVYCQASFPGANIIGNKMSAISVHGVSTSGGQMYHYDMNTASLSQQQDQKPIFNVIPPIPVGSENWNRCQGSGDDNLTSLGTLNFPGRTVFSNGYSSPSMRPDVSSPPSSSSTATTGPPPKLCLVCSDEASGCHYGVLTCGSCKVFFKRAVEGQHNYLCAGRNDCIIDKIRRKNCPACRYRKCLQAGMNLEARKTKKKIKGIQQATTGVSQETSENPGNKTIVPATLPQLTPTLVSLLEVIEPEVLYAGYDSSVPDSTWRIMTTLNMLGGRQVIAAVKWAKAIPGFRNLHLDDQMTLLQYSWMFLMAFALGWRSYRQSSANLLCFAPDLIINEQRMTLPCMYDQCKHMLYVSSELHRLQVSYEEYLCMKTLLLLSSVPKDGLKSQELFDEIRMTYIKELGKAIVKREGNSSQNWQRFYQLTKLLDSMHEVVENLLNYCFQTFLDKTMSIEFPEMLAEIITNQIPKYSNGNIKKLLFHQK

As for `COc1ccc[nH]c1=O`, the activity change, negative = inhibition in assay [1] is 14.3%; in assay [2], -4.63%. In addition, in assay [3], the activity, negative = inhibition is 3.09%. For the same compound, the Potency in assay [4] is above 20.6 µM.
The matching figures for `Cn1c(=O)c2c(nc(NCc3ccc4c(c3)OCO4)n2Cc2ccccc2Cl)n(C)c1=O`: -22.3%, -8.43%, -2.58% and above 20.6 µM.
`CC(NC(=O)Nc1ncccn1)(C(F)(F)F)C(F)(F)F`: the activity change, negative = inhibition in assay [1] is 1.93%; in assay [2], 1.67%. The activity, negative = inhibition in assay [3] is -5.56%. Moreover, the Potency in assay [4] was above 20.6 µM.
Regarding `O=C(O)C1CSCN1S(=O)(=O)c1cccc2nsnc12` (centres undefined), the activity change, negative = inhibition in assay [1] was 1.17%; in assay [2], 4.31%. For the same compound, in assay [3], the activity, negative = inhibition was -1.2%. Besides, in assay [4], the Potency is above 20.6 µM.
Taken in the same sequence, the figures for `O=C(O)CCCCCN1C(=O)CCC1=O` were 13.2%, 23.1%, 5.29% and above 20.6 µM.
`Cc1cc(C)n(C(=O)CSc2nc3ccccc3o2)n1`: the activity change, negative = inhibition was 13.4% in assay [1] and -4.76% in assay [2]. In assay [3], the activity, negative = inhibition was 2.26%. Besides, the Potency in assay [4] is above 20.6 µM.
Taken in the same sequence, the figures for `CCn1c(SC(C)C(=O)O)nc2sc3c(c2c1=O)CCC3` (centres undefined) were 2.76%, 17.5%, -5.33% and above 20.6 µM.
The matching figures for `CCOc1nnnc2c1sc1nc(N3CCOCC3)c3c(c12)CC(C)(C)OC3`: -7.69%, -17.4%, -9.58% and above 20.6 µM.
Taken in the same sequence, the figures for `CCOC(=O)CSc1nc2ccccc2c(=O)n1C` were -12.5%, -11.5%, 1.58% and above 20.6 µM.
For `CC1(C)Cc2c(c(-c3ccccc3)[nH]c(=O)c2C#N)CS1`, the activity change, negative = inhibition was -0.182% in assay [1] and 2.27% in assay [2]. For the same compound, the activity, negative = inhibition in assay [3] was -8.62%. The Potency in assay [4] was above 20.6 µM.
Taken in the same sequence, the figures for `CCCCc1nc2n[nH]c(N)c2c2c1CCCC2` were 20.3%, 1.99%, 7.03% and above 20.6 µM.
The matching figures for `COc1cc(-n2c3nc4ccccc4nc3c3c(=O)n(Cc4ccco4)cnc32)cc(OC)c1OC`: -7.36%, -5.5%, 3.4% and above 20.6 µM.
As for `CCCCOc1ccc(C2CC(=O)N(C)C2=O)cc1` (centres undefined), the values for the activity change, negative = inhibition in assay [1] and in assay [2] were -14.6% and -3.42%, respectively. Further, in assay [3], the activity, negative = inhibition was 4.12%. Also, in assay [4], the Potency is above 20.6 µM.
Turning to `CCN(CC)CCN1C(=O)c2ccccc2NC1c1cc(OC)c(OC)c(OC)c1` (centres undefined), the activity change, negative = inhibition in assay [1] was 8.96%; in assay [2], 5.73%. Moreover, the activity, negative = inhibition in assay [3] was 10.5%. In addition, in assay [4], the Potency is above 20.6 µM.
For `COc1cccc(N2CCN(C3CC(=O)N(c4cccc(Cl)c4)C3=O)CC2)c1` (centres undefined), the activity change, negative = inhibition in assay [1] was -3.08%; in assay [2], 12.6%. The activity, negative = inhibition in assay [3] was -13.6%. In addition, the Potency in assay [4] was above 20.6 µM.
Regarding `CCOC(=O)c1ccc(CC2S/C(=C(\C#N)C(C)=O)NC2=O)cc1` (centres undefined), the activity change, negative = inhibition was -24.1% in assay [1] and 13.3% in assay [2]. Also, the activity, negative = inhibition in assay [3] is -21.4%. In addition, the Potency in assay [4] was above 20.6 µM.
As for `CC(=O)C1=C(O)C(=O)N(c2ccc(Br)cn2)C1c1ccccc1F` (centres undefined), the activity change, negative = inhibition in assay [1] is -1.6%; in assay [2] it was 1.82%. In assay [3], the activity, negative = inhibition is -16.8%. Also, in assay [4], the Potency is above 20.6 µM.
As to `CCOc1cccc(-c2nnc3sc(-c4cccs4)nn23)c1`, the activity change, negative = inhibition in assay [1] was -12.6%; in assay [2], -10.8%. For the same compound, in assay [3], the activity, negative = inhibition is 5.52%. The Potency in assay [4] was above 20.6 µM.
The matching figures for `N#CCCSCc1ccc(OCC(=O)O)cc1`: 2.01%, -0.583%, 0.185% and above 20.6 µM.
The matching figures for `CCCOc1ccc(N2C(=O)CC(N(CCC)C(=O)CCC(=O)O)C2=O)cc1` (centres undefined): 3.59%, 18.7%, 6.31% and above 20.6 µM.
Taken in the same sequence, the figures for `COc1ccc(C2=Nn3c(nnc3-c3ccccc3)SC2)cc1OC` were -10.8%, -10.8%, 3.68% and above 20.6 µM.
As for `CCOC(=O)c1[nH]c2ccc(OC)cc2c1NC(=O)CCN1CCCC(C)C1` (centres undefined), the values for the activity change, negative = inhibition in assay [1] and in assay [2] were -2.35% and -82.5% (active), respectively. Further, the activity, negative = inhibition in assay [3] is 3.31%. Further, the Potency in assay [4] is above 20.6 µM.
The matching figures for `C=CCc1cccc(/C=N/c2ncn[nH]2)c1O`: -5.91%, -19.8%, 5.03% and above 20.6 µM.
Taken in the same sequence, the figures for `CC(=O)NC(=O)Nc1sc(=S)n(C)c1C` were -0.255%, 15.7%, 1.93% and above 20.6 µM.
Taken in the same sequence, the figures for `O=C1CCC(=O)N1CNc1ccccn1` were 10.7%, -7.64%, 15.6% and above 20.6 µM.
In the case of `COc1ccc(/C(O)=C2/C(=O)C(=O)N(CCCN(C)C)C2c2cccc(Cl)c2)cc1OC` (centres undefined), the activity change, negative = inhibition is -5.39% in assay [1] and 6.97% in assay [2]. Besides, the activity, negative = inhibition in assay [3] is 3.83%. Further, the Potency in assay [4] is above 20.6 µM.
